# Inconclusive results are not listed. Active and inactive are the calls of the source. The call rests on the fitted dose curve; in most records, active means well fitted cell-killing curve with a large enough effect in the repeat runs; inconclusive means weak or mixed curves; inactive means flat fitted curve, though single readings scatter. Non-standard residues stand in square brackets, D forms with d. Residues, ends and D or L forms follow the SMILES beside them. *: point of attachment. Sta = CC(C)C[C@H](N)[C@@H](O)CC(=O)O; Isovaleryl = CC(C)CC(=O)*
# Test: qHTS assay to identify small molecule antagonists of the estrogen related receptor (ERR) signaling pathway from Tox21 library - cell viability counter screen (AID 1224834); further: nearly all actives have a fitted effect of over 30% in size
# Details: ERR reporter cells viability, CellTiter-Fluor, 17.5 h; series mostly up to 92.4 µM; viability change, negative = cytotoxic: at the top concentration
# Text: National Center for Advancing Translational Sciences [NCATS]
# NIH Chemical Genomics Center [NCGC]
# U.S. Environmental Protection Agency [EPA]
# National Institutes of Environmental Health Sciences [NIEHS]
# National Toxicology Program [NTP]
# U.S. Food and Drug Administration [FDA]
# Estrogen related receptors (ERRs), the first orphan nuclear receptors discovered, play an important role in the control of cellular energy metabolism. ERRs are required for high-energy production in response to the environmental challenges. ERR-alpha was also identified as an adverse marker for breast cancer progression; ERR-alpha-positive tumors have a poor prognosis. To screen and to identify environmental compounds that perturb the ERR signaling pathways could provide valuable information for potential therapeutic or preventive measures in the treatment of metabolic disease. To differentiate true ERR antagonists or agonist from cytotoxic substances, the assay is multiplexed with cell viability assay.
# Tox21 Assay Protocol Summary:
# The ERR cells were dispensed at 2,000 cells/5 ul/well in 1536-well white plates using a Multidrop dispenser. After the assay plates were incubated at a 37 C/5% CO2 incubator for 6 hours, 23 nL of compounds dissolved in DMSO, positive and negative controls or DMSO only was transferred to the assay plate by a pin tool. The plates were incubated at 37 C for 17.5 hours. 1 ul/well of CellTiter-Fluor reagent was added into the assay plates using a Flying Reagent Dispenser. After 30-minute incubation at 37 C/5% CO2, the fluorescence intensity in the plates was measured using a ViewLux plate reader.
# On the % scale 0 is the no-effect control and ±100 the full control effect.
row,SMILES,"viability change, negative = cytotoxic"
1,CN(C)c1ccncc1,0.557% (inactive)
2,CC(C)(C)c1ccc(N)cc1,0.881% (inactive)
3,COCc1nnc(-c2ccc[n+]([O-])c2)n1-c1c(Cl)c(Cl)cc2[nH]c(=O)c(=O)[nH]c12,2.81% (inactive)
4,Cc1ccc(NC(N)=O)cc1,1.53% (inactive)
5,O=P(O)(O)C(O)(Cc1cccnc1)P(=O)(O)O,8.71% [at 42.5 µM] (inactive)
6,CC(C)OCCO,1.57% (inactive)
7,CC/C=C\CCOC(=O)c1ccccc1,6.74% (inactive)
8,CC1=C(O)C(=O)CO1,0.644% (inactive)
9,CC(=O)c1ccc2ccc3ccccc3c2c1,0.883% (inactive)
10,CC1(C)C(=O)C(C)(C)C1=O,-0.104% (inactive)
11,N#Cc1cc(NC(=O)C(=O)O)c(Cl)c(NC(=O)C(=O)O)c1,6.08% [at 42.5 µM] (inactive)
12,Cc1ccccc1C#N,1.47% (inactive)
13,CCNC(=O)C(C)OC(=O)Nc1ccccc1 (stereo not given),2.55% (inactive)
14,CNC(C)=O,-3.65% (inactive)
15,CCOC(=O)COc1ccc2c(C)c(CCN(CC)CC)c(=O)oc2c1Cl,-3.5% [at 42.5 µM] (inactive)
16,C=CC(=O)OCCOCCOCC,0.0134% (inactive)
17,C[Si](C)(C)O[Si](O)(O)O,2.82% (inactive)
18,CC(C)C(=O)Nc1cccc(C2CN3CCSC3=N2)c1 (stereo not given),-2.56% [at 42.5 µM] (inactive)
19,CCCCCC(CC)OC(=O)CCCOc1ccc(Cl)cc1Cl (stereo not given),7.19% (inactive)
20,COCCCOc1cc(C[C@@H](C[C@H](N)[C@@H](O)C[C@H](C(=O)NCC(C)(C)C(N)=O)C(C)C)C(C)C)ccc1OC,0.0789% [at 42.5 µM] (inactive)

row,SMILES,"viability change, negative = cytotoxic"
1,CC(C)CC(=O)N[C@H](C(=O)N[C@H](C(=O)N[C@@H](CC(C)C)[C@@H](O)CC(=O)N[C@@H](C)C(=O)N[C@@H](CC(C)C)[C@@H](O)CC(=O)O)C(C)C)C(C)C (Isovaleryl-VV[Sta]A[Sta]-OH),1.7% [at 42.5 µM] (inactive)
2,O=CN1CCCCC1,1.07% (inactive)
3,COc1cc(S(N)(=O)=O)cc(C(=O)O)c1OC,0.0397% [at 42.5 µM] (inactive)
4,NC(=O)CC[C@@H](N)C(=O)O,0.288% [at 42.5 µM] (inactive)
5,CCOC(=O)c1ccc(N(C)C)cc1,0.0636% (inactive)
6,CC(C)(C)c1ccc(C(=O)CCCCl)cc1,-1.51% [at 42.5 µM] (inactive)
7,CCCCCCCCCCCCCCCCN(C)C,0.965% [at 8.39 µM] (inactive)
8,O=C(O)/C=C(\CC(=O)O)C(=O)O,-0.891% [at 42.5 µM] (inactive)
9,CCCCCCCCS(=O)(=O)O,3.85% (inactive)
10,COC(=O)N/N=C/c1c[n+]([O-])c2ccccc2[n+]1[O-],-2.76% [at 42.5 µM] (inactive)
11,Cc1cc(=O)oc2cc(O[C@@H]3SC[C@@H](O)[C@H](O)[C@H]3O)ccc12,1.31% [at 42.5 µM] (inactive)
12,CC(=O)c1c(C)cc(C(C)(C)C)cc1C,-3.53% (inactive)
13,c1coc(Cn2cccc2)c1,-2.16% (inactive)
14,CC(=O)OC/C=C(/C)CCC=C(C)C,2.03% (inactive)
15,O=C(O)Cc1ccccc1Oc1ccc(Cl)cc1Cl,3.48% [at 42.5 µM] (inactive)
16,O=C(O)CCC(=O)Nc1ccc(S(=O)(=O)Nc2nccs2)cc1,4.35% [at 42.5 µM] (inactive)
17,C=CCOC(=O)CCCCCCCC,0.584% (inactive)
18,CC(C)C(C)C,4.2% (inactive)
19,CCCC(=O)CC,4.01% (inactive)
20,CCOC(=O)CC(C(C)=O)C(C)=O,3.09% (inactive)

# From PubChem BioAssay (Tox21)
